Source: PubChem (The Scripps Research Institute Molecular Screening Center)
GPR151 ag: activates the human receptor GPR151 | Q8TDV0 | PathHunter beta-arrestin GPR151 cells, luminescence | activation, % at 11.2 µM | 650,000 compounds, 1% hits; in the data active = activation above about 4.9%;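 also: 0% = median of compound wells and 100% = cells with positive control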
FBW7 act: human FBW7 E3 ligase activation, primary screen; Q969H0; AlphaScreen FBW7–phospho-cyclin E peptide binding, activator screen; normalized activity (activation), % at 26.1 µM; 650,000 compounds, 0.13% hits; in the data active = normalized activity above about 1.9%;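 also: purified mutant Fbw7 with reduced substrate affinity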
MITF primary: human MITF inhibition, primary screen; 650,000 compounds, 0.91% hits; O75030; inhibition, % at 2.6 µM; AID 1259374; AlphaScreen MITF homodimerization, bead proximity signal; in the data active = inhibition above about 50%;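 also: 0% = vehicle wells with protein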
Target sequence (O75030 whole entry, looked up): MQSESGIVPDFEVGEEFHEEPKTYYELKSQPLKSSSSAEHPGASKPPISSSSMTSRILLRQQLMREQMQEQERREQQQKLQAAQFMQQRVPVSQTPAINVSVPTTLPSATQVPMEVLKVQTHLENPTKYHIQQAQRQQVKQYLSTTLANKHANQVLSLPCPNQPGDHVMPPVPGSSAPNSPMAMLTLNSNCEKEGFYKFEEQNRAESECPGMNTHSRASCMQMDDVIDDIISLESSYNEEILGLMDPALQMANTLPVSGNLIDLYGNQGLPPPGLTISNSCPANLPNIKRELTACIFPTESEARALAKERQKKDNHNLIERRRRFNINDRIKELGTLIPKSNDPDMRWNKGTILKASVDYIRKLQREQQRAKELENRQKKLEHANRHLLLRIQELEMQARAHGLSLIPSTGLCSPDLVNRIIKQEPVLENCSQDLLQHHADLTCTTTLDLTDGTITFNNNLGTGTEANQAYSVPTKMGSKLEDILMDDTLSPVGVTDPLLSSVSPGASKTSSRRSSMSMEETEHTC
TEAD-YAP block: TEAD-YAP interaction inhibition; inhibition, % at 9.12 µM; HEK-TIYL cells, TEAD-Gal4/YAP UAS-luciferase luminescence; AID 1259422; 640,000 compounds, 1.4% hits; in the data active = inhibition above about 32%;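 also: 0% = median of test compound wells and 100% = reference inhibitor wells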
Numbers without * were called inactive; . = not tested or not shown. Shown are actives, neighbours in structure and some others; about 3.5% of the full set was active somewhere.

SMILES	GPR151 ag	FBW7 act	MITF primary	TEAD-YAP block
COc1cccc(CN2CCN(Cc3cccs3)C(CCO)C2)c1 (stereo unspecified)	0	0	-3	-5
Cc1ccc(C)c(OCC(=O)NNC(=O)c2ccccn2)c1	3	-1	3	37*
CCN(CC)C(=O)C1CCCN(Cc2cccc([N+](=O)[O-])c2)C1 (stereo unspecified)	3	0	40	5
Cc1ccc(S(=O)(=O)N(CC(=O)NCc2ccncc2)Cc2ccccc2)cc1	-1	1.9*	24	-2
O=C(Nc1ccc(S(=O)(=O)N2CCCCC2)cc1)c1ccc(CN2CCc3ccccc3C2)cc1	1	1	17	65*
CC/C=C\C/C=C\C/C=C\CCCCCCCC(=O)OCC	-2	.	-9	.
CCC(C)NC(=O)c1c(C)nc2ccccn12 (stereo unspecified)	-1	2.1*	15	11
CCc1cc(-c2[nH]ncc2-c2ccc3c(c2)OCCO3)c(O)cc1OC	1	0	9	63*
COc1ccc(-n2c(/C=C\c3cccc(C(F)(F)F)c3)nc3cc(OC)c(OC)cc3c2=O)cc1Cl	-2	0	0	-5
CC/C(C)=N\NC(=O)c1ccc(N)cc1	1	0	7	-25
Cc1nc2cc(Cl)c([N+](=O)[O-])cc2s1	2	2.0*	3	1
CCOC(CNC(=O)CCNC(=O)c1ccc(OC)c(OC)c1)OCC	-2	0	1	4
CCOc1cc2c(c([N+](=O)[O-])c1)NC(C(=O)O)C1CC=CC21 (stereo unspecified)	-1	-1	73*	13
Cc1nc(C)n(CC(=O)N2CCc3c([nH]c4ccccc34)C2c2ccccc2F)n1 (stereo unspecified)	0	0	0	-5
Cc1cc(C)n(-c2cc(NCCNC(=O)Cc3c[nH]c4ccccc34)ncn2)n1	1	0	-1	1
O=C(Cn1cnc2ccccc21)Nc1ccc(SC(F)F)cc1	1	0	7	34*
CCOC(=O)N1CCN(c2c(NCCCN(CC)c3cccc(C)c3)c(=O)c2=O)CC1	1	0	68*	6
COc1cccc(C2=CC(c3cccc(F)c3)n3nnnc3N2)c1 (stereo unspecified)	-1	0	-3	50*
O=C(CCc1ccccc1)Nc1ccc(C(=O)N2CCCCC2)cc1	0	0	-15	3
CC(Nc1ncnc2ccccc12)c1ccccc1 (stereo unspecified)	1	0	2	56*
O=[N+]([O-])c1ccc(C2=NS(=O)(=O)c3ccccc3N2)cc1	-1	0	13	-26
COc1ccc(C(=O)COC(=O)COc2ccc3ccccc3c2)c(OC)c1	1	0	-16	9
CCCCN1C(=O)C2C(C(=O)Nc3cccc(C)c3)C3C=CC2(O3)C1C(=O)NC1CCCC(C)C1C (stereo unspecified)	-2	0	11	4
CNC(=O)c1ccccc1Nc1cc(Nc2ccc(F)cc2OC)ncc1C(F)(F)F	-1	0	-2	18
CNC(=O)c1ccccc1Nc1cc(NC(=O)Cc2ccc3c(c2)OCO3)ncc1C(F)(F)F	0	0	12	75*
SMILES	GPR151 ag	FBW7 act	MITF primary	TEAD-YAP block
COc1ccc(S(=O)(=O)N2c3ccccc3CC2C)cc1 (stereo unspecified)	2	0	0	48*
COc1cc(Cc2nc3cc(C)c(C)cc3[nH]c2=O)cc(OC)c1OC	-1	0	4	55*
COc1cc2c(cc1NC(=O)c1nn(C)cc1[N+](=O)[O-])oc1ccccc12	-1	0	8	-4
CN(CC(=O)Nc1ccc(C(N)=O)cc1)Cc1ccc(C(C)(C)C)cc1	1	0	-1	-8
Cc1cc(NC(=O)CSc2nc3ccccc3c3nc(CCc4c[nH]c5ccccc45)nn23)n[nH]1	1	0	-10	61*
COc1cc(OC)c(NC(=S)Nc2ccc(S(N)(=O)=O)cc2)cc1Cl	1	0	-1	8
N#CC(C#N)=NNc1ccc2c(c1)OCO2	-1	0	-2	39*
Cc1nc2ccccn2c1C(=O)Nc1ccccc1	0	0	13	-12
CCOC(=O)c1c(C)oc2cc(C)c(NS(=O)(=O)c3cccs3)cc12	1	0	5	46*
COc1ccc(N2CCN(C(=O)c3ccc(CS(=O)c4ccccc4)o3)CC2)cc1 (stereo unspecified)	0	0	8	46*
Cc1[nH]ncc1-c1cc(F)cc(-c2ccnc(Nc3ccc(-n4cnc(N5CCOCC5)n4)cc3)n2)c1	-1	1	28	-11
CN(CC1CCOCC1)C(=O)Cn1nnnc1CN1CCCCCC1	0	0	4	-4
CCOc1ccc(-c2cc(=O)n(CC(=O)NCc3cccs3)cn2)cc1	-2	0	5	44*
Cc1c(Cc2ccccc2)c(N2CCN(Cc3ccccc3)CC2)n2c(nc3ccccc32)c1C#N	2	2.0*	8	-8
COc1cc(C=C2C(=O)NC(=O)NC2=O)ccc1OCc1cccc(C(=O)O)c1	-7	0	5	81*
O=C(CSc1ccsc1[N+](=O)[O-])N1CCN(c2ncccn2)CC1	0	0	-2	-10
CC(=O)N(C1=C(N(C)C)C(=O)c2ccccc2C1=O)c1cccc(F)c1	-7	-1	13	95*
N#CC(C#N)=NNc1ccc(SC(F)F)cc1	1	0	6	74*
CC(C)N(CCNC(=O)C1CCN(c2ccc(Nc3cccc(N(C)C)c3)nn2)CC1)C(C)C	-2	0	7	-1
COc1ccc(OC(C)C(=O)Nc2ccc(C)cc2C)cc1 (stereo unspecified)	-2	0	10	3
CC(C)n1cnc2c(NC3CCN(Cc4ccccc4)CC3)nc(Nc3cnccn3)nc21	2	0	12	76*
c1cnc2c(-c3cnc4c(Nc5ccc6[nH]ccc6c5)nccn34)cccc2c1	0	-1	7	55*
CCc1nnc(NS(=O)(=O)c2ccc(NC(=S)NC(=O)c3ccccc3)cc2)s1	0	2.9*	-2	-10
CCCNC(=O)c1ccc(S(=O)(=O)c2ccc(OC)cc2)c([N+](=O)[O-])c1	0	0	-6	36*
O=C1C=C(NCc2ccccc2)c2ccccc2C1=O	0	0	12	51*
SMILES	GPR151 ag	FBW7 act	MITF primary	TEAD-YAP block
CCOC(=O)C1(CCOC)CCN(Cc2c(C)n(C)c3ccccc23)CC1	1	0	14	9
Cc1nonc1CC(=O)NC(C)c1cnn(-c2cccc3ccccc23)c1C (stereo unspecified)	-1	0	-23	3
CCOC(=O)c1ccccc1NC(=O)c1sc(N)c(C(=O)OCC)c1C	1	0	22	54*
COc1cc2nc(-c3cccc(N)c3)nc(Nc3ccc(Oc4ccccc4)cc3)c2cc1OC	0	0	3	36*
CC(c1ccon1)N(C)C(=O)c1cc(COc2cccc3cnccc23)on1 (stereo unspecified)	-1	0	14	34*
Nc1ccccc1C(=O)NCCc1ccccc1	-5	0	-6	63*
COc1ccc(-c2nnc3n2N=C(c2ccc(O)c(O)c2)CS3)cc1	0	0	3	50*
Cc1ccc(CNC(=O)CSc2nc3c(sc(=S)n3-c3ccccc3C)c(=O)n2-c2ccccc2)cc1	1	0	-7	1
COCCn1c(C)cc(C(=O)COC(=O)c2ccccc2Nc2ccccc2)c1C	-1	0	13	75*
